What is called inhibition is the drop in the measured response relative to a control, in per cent.

Assay [1] concerns the target Tyrosine-protein kinase Fer (Homo sapiens) (UniProt P16591). The settings on record: at 1 µM.
The target of assay [2] is Tyrosine-protein kinase Fes/Fps (Homo sapiens) (UniProt P07332). Particulars: at 0.1 µM.
The target is the same in assay [3]. The settings on record: at 1 µM.
In assay [4] the target is Fibroblast growth factor receptor 1 (Homo sapiens) (UniProt P11362). Particulars: at 0.1 µM.
The target is the same in assay [5]. The settings on record: at 1 µM.
For assay [6], the target named is Fibroblast growth factor receptor 2 (Homo sapiens) (UniProt P21802). Particulars: at 0.1 µM.
The target is the same in assay [7]. Particulars: at 1 µM.
The target in assay [8] is Fibroblast growth factor receptor 3 (Homo sapiens) (UniProt P22607). Particulars: at 0.1 µM.
The target is the same in assay [9]. Particulars: at 1 µM.
The target of assay [10] is Fibroblast growth factor receptor 4 (Homo sapiens) (UniProt P22455). The settings on record: at 0.1 µM.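 Note: values are mean percent inhibition of FGFR4.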
Fibroblast growth factor receptor 4 (Homo sapiens), sequence (P22455 22-802 limits assumed): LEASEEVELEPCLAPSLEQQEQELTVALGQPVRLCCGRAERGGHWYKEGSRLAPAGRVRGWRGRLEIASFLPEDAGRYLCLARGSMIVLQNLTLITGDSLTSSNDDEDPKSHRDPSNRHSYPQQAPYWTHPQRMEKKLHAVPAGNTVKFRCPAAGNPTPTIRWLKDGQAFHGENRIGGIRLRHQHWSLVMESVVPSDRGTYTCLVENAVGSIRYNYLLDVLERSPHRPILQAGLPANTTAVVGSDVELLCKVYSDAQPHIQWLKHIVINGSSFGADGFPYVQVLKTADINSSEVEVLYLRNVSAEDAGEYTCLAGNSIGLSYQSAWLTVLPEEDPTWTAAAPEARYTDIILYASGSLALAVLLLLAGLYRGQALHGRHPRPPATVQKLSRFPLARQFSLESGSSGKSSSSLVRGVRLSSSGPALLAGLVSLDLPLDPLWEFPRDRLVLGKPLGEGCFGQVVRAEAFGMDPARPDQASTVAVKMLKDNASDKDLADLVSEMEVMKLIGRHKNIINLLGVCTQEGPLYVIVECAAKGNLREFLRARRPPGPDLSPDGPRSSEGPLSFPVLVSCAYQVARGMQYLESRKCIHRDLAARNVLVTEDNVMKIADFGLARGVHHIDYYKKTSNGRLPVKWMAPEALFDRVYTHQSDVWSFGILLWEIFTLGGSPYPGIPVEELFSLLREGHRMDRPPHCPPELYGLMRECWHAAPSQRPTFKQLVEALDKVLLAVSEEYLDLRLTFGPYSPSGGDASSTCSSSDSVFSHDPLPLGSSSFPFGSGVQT

Fibroblast growth factor receptor 2 (Homo sapiens), sequence (P21802 22-821 limits assumed): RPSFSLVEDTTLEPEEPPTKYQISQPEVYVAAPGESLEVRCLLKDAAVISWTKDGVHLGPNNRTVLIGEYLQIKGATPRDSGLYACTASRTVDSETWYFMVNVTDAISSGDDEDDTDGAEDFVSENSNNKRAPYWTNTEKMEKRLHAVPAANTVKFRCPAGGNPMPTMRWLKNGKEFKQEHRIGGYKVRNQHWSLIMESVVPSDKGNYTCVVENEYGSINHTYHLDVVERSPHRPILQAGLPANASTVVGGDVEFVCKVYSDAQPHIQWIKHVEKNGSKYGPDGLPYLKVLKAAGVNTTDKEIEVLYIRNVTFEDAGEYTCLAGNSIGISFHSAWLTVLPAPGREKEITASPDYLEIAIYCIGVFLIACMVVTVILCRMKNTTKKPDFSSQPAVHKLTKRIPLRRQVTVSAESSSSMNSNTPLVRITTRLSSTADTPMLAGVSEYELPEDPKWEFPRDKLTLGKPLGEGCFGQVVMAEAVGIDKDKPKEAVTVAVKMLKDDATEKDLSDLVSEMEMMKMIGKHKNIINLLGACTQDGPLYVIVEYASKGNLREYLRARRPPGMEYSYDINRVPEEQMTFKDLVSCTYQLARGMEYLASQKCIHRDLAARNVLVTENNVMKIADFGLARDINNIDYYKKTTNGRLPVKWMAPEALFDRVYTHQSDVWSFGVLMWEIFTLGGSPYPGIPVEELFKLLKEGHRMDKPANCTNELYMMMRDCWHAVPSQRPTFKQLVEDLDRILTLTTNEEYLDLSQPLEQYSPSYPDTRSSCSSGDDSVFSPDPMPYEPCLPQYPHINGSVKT
Tyrosine-protein kinase Fer (Homo sapiens), sequence (P16591 whole entry, looked up): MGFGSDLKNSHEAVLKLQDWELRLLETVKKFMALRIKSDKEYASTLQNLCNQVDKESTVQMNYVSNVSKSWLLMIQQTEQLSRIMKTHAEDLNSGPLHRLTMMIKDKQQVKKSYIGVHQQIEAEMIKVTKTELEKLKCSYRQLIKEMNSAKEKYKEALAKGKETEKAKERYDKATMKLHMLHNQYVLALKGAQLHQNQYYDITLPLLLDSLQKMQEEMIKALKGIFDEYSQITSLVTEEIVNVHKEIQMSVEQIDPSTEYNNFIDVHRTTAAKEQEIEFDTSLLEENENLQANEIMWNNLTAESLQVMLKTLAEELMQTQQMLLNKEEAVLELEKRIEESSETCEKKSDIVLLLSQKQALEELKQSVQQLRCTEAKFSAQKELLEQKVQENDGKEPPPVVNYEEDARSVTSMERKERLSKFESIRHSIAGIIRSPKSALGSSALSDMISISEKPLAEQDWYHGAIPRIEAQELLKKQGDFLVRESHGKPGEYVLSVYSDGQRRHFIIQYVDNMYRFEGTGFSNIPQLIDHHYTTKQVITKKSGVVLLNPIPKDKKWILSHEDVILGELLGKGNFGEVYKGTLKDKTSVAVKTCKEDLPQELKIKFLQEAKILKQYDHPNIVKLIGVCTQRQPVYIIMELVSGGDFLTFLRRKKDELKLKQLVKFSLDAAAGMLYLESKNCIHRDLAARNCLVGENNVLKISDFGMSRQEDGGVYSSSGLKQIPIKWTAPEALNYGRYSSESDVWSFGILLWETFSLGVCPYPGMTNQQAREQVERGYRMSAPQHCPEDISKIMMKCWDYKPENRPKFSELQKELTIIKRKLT
Tyrosine-protein kinase Fes/Fps (Homo sapiens), sequence (P07332 whole entry): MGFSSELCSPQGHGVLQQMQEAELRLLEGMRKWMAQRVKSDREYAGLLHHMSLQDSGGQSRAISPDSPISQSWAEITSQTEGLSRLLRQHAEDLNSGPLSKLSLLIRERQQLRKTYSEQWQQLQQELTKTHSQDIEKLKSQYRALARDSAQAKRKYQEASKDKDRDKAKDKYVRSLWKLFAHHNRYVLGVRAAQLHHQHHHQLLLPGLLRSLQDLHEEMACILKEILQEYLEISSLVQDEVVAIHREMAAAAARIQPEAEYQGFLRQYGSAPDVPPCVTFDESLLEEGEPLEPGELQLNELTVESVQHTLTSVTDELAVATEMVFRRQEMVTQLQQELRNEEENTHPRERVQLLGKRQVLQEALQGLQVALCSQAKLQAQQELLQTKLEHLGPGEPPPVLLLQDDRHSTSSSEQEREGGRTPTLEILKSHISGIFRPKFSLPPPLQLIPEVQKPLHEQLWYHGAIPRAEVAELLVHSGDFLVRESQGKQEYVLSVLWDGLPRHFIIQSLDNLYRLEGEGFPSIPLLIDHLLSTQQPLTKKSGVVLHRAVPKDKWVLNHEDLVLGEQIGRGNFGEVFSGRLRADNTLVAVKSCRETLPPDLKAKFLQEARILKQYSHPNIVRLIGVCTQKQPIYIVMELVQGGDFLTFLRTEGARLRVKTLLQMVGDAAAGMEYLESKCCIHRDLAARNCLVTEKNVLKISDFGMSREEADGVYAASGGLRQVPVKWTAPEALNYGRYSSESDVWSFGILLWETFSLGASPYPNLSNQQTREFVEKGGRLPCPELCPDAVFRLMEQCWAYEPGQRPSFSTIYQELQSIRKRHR
Fibroblast growth factor receptor 3 (Homo sapiens), sequence (P22607 23-806 limits assumed): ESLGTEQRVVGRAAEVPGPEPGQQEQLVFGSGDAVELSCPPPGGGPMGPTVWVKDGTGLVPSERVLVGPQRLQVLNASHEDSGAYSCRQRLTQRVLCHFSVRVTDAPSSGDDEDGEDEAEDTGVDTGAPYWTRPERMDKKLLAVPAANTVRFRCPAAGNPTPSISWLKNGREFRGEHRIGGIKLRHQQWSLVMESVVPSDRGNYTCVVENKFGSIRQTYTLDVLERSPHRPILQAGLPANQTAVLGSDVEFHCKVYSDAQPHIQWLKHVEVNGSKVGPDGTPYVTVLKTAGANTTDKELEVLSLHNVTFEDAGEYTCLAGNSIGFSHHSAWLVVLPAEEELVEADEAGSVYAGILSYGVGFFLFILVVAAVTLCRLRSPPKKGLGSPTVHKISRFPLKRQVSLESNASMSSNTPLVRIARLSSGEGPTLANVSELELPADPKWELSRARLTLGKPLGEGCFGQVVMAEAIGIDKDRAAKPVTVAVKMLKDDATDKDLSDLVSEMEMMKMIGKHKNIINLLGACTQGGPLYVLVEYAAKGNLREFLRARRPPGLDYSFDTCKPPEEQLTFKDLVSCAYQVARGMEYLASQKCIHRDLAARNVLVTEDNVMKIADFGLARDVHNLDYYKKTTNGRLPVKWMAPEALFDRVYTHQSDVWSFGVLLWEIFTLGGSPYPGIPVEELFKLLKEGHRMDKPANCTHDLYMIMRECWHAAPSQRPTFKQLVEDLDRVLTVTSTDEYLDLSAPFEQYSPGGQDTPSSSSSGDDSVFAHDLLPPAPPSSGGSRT
Fibroblast growth factor receptor 1 (Homo sapiens), sequence (P11362 22-822 limits assumed): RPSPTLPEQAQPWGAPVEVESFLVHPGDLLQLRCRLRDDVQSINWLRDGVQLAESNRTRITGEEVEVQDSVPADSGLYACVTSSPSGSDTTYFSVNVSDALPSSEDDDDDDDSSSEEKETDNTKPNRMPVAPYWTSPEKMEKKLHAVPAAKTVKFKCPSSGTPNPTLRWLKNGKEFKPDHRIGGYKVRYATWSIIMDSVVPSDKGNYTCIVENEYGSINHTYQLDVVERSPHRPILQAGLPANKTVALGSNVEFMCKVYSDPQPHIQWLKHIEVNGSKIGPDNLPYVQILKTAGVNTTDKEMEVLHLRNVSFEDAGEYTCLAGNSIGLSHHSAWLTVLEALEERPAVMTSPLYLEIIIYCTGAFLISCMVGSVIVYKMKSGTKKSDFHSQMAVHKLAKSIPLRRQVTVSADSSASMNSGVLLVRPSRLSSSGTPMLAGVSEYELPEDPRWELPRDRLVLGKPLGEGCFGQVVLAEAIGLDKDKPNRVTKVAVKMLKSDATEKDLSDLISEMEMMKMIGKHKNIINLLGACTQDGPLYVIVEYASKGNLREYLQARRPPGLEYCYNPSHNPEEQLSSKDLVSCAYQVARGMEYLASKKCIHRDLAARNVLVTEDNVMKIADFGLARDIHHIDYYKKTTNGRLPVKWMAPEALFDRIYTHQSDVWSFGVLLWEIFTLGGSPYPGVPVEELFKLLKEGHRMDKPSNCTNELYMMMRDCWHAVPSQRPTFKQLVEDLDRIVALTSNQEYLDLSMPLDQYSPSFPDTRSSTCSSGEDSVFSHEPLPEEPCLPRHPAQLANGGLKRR

For `CN(c1ccc(NC(=O)Nc2c(Cl)cccc2Cl)cc1)c1ccnc(Nc2cccc(CS(C)(=O)=O)c2)n1`, the inhibition was 77.2% in [1]; 11.1% in [2]; 22.5% in assay [3]; 6.14% in [4]; -0.4% in [5]; 3.91% in assay [6]. The inhibition in assay [7] turned out to be 13.4%; in assay [8], 0.14%; in assay [9] it was 5.59%; in assay [10], 2.62%.
Consider `COc1cc(N2CCN(C(C)C)CC2)ccc1Nc1nc(Nc2ccc(F)cc2C(=O)NC[C@@H](O)CO)c2cc[nH]c2n1`, for which the inhibition in assay [1] is 60.2%; in assay [2] it was 4.45%; in assay [3], 20.1%; in [4] it was -0.71%; in assay [5], 5.9%; in assay [6] it was 1.11%. Besides, the inhibition in [7] was 1.86%; in assay [8] it was 1.06%; in [9], 3.63%; in assay [10], -2.86%.
For `CCc1nccc2c1nc(-c1nonc1N)n2CC`, the inhibition was 7.31% in [1]; 0.14% in assay [2]; 1.26% in assay [3]; -0.52% in assay [4]; -4.23% in [5]; -1.59% in assay [6]. The inhibition in assay [7] was 3.19%; in [8] it was -0.24%; in [9], 2.1%; in [10], -1.31%.
Turning to `Fc1ccc(-c2ncn(C3CCNCC3)c2-c2ccnc(Oc3ccc4c(c3)OCO4)n2)cc1`, the inhibition stood at 10.4% in [1]; 4.19% in assay [2]; 3.36% in assay [3]; 3.51% in assay [4]; 11.8% in assay [5]; 6.16% in assay [6]. In addition, the inhibition amounted to 12% in assay [7], 6.95% in [8] and 9.41% in assay [9].
`CCS(=O)(=O)c1ccc(OC)c(Nc2ncc(-c3cccc(-c4ccccc4F)c3)o2)c1`: the inhibition in assay [1] was 2.29%; in [2], -0.07%; in assay [3], 0.23%; in assay [4], 6.92%; in assay [5], 40%; in assay [6], 29.3%. Moreover, the inhibition in assay [7] is 60.6%; in [8], 29.3%; in assay [9] it was 65.5%; in [10], 3.01%.
On to `C[C@@H](Oc1cc(-n2cnc3ccc(OCC4CCN(C)CC4)cc32)sc1C(N)=O)c1ccccc1Cl`, for which the inhibition in [1] was found to be 7.17%; in assay [2] it was 4.96%; in [3], 7.97%; in assay [4] it was 5.32%; in assay [5], 14%; in assay [6], 9.46%. The inhibition worked out at 12.5% in assay [7], 11.2% in [8], 8.71% in assay [9] and 3.93% in assay [10].
In the case of `O=C(Nc1ccc(Oc2ccc3[nH]c(NC(=O)c4ccccc4)nc3c2)cc1)Nc1cc(C(F)(F)F)ccc1F`, the inhibition in [1] amounted to 7.9%; in assay [2] it was 2.28%; in assay [3], 2.49%; in assay [4], 2.35%; in [5], 6.8%; in assay [6], 2.19%. The inhibition was 18.8% in assay [7], 7.91% in assay [8], 6.31% in assay [9] and -0.39% in assay [10].
`O=C(Nc1n[nH]c2cc(-c3ccccc3)ccc12)C1CC1`: the inhibition came out at 5.6% in assay [1]; 2.97% in assay [2]; 2.53% in assay [3]; 8.51% in [4]; 2.95% in [5]; 3.3% in [6]. In addition, the inhibition in [7] was 7.98%; in assay [8], 6.47%; in assay [9], 5.96%; in assay [10], -0.91%.
Turning to `Nc1nccc(-c2c(-c3ccc(F)cc3)ncn2C2CCC(O)CC2)n1` (centres undefined), the inhibition in assay [1] is 19.8%; in assay [2] it was -2.78%; in [3], -2.56%; in [4] it was 0.56%; in assay [5], 11.3%; in assay [6], -2.57%. For the same molecule, the inhibition was 1.23% in assay [7], -0.35% in assay [8], 1.39% in assay [9] and 2.77% in assay [10].
Take `CCS(=O)(=O)c1ccc(OC)c(Nc2ncc(-c3ccccc3Cl)o2)c1`: the inhibition in assay [1] stood at 2.34%; in assay [2], 0.35%; in assay [3] it was 0.33%; in assay [4] it was 2.09%; in assay [5] it was 7.29%; in assay [6], 6.83%. The inhibition in [7] came out at 33%; in assay [8] it was 6.65%; in [9] it was 32.4%; in assay [10] it was 3.96%.
Turning to `O=C(Nc1n[nH]c2nc(-c3ccco3)ccc12)C1CC1`, the inhibition in [1] was 2.89%; in [2] it was 1.02%; in [3] it was 1.51%; in [4], 2.13%; in assay [5], 2.39%; in assay [6] it was -0.33%. Besides, the inhibition in [7] was determined as 5.26%; in assay [8], 1.13%; in assay [9] it was 3.83%; in [10], 2.11%.
With `Fc1ccc(-c2c(-c3ccncc3)nc3n2CCS3)cc1`, the inhibition in assay [1] was 1.89%; in [2], 1.15%; in assay [3], 0.99%; in assay [4], -4.25%; in assay [5], 0.23%; in assay [6] it was -1.78%. For the same molecule, the inhibition was 0.6% in [7], 1.37% in assay [8], 1.47% in [9] and -6.43% in assay [10].
As to `NC(=O)c1ccc(Oc2nccc(-c3c(-c4ccc(F)cc4)ncn3C3CCNCC3)n2)cc1`, the inhibition was determined as 10.6% in assay [1]; 4.82% in assay [2]; 4.5% in [3]; 5.23% in assay [4]; 8.19% in [5]; 11.3% in [6]. Further, the inhibition in assay [7] was 8.04%; in assay [8], 11%; in assay [9] it was 6.64%; in assay [10], 5.18%.
As for `COc1cc(Nc2ncc(-c3ccccc3)o2)cc(OC)c1OC`, the inhibition in [1] is 2.66%; in assay [2], 0.68%; in assay [3], -1.45%; in assay [4] it was -3.33%; in assay [5], 8.79%; in [6], 4.47%. Besides, the inhibition is 27% in assay [7], 1.69% in assay [8], 16.6% in [9] and -0.19% in assay [10].
`CS(=O)(=O)CCNCc1cc(-c2cc3c(Nc4ccc(OCc5cccc(F)c5)c(Cl)c4)ncnc3s2)cs1`: the inhibition in [1] was 7.65%; in [2] it was 4.73%; in [3], 5.27%; in assay [4], 5.5%; in assay [5], 3.17%; in assay [6] it was 7.79%. Moreover, the inhibition came to 8.79% in [7], 6% in [8], 6.34% in assay [9] and 5.68% in assay [10].
As to `CCc1ccc(Oc2nccc(-c3c(-c4ccc(F)cc4)ncn3C3CCNCC3)n2)cc1`, the inhibition was found to be 3.15% in assay [1]; 3.41% in [2]; 3.8% in assay [3]; 7.59% in assay [4]; 4.77% in assay [5]; 9.05% in assay [6]. For the same molecule, the inhibition in assay [7] is 5.8%; in [8], 7.97%; in assay [9], 5%; in assay [10] it was 7.02%.
As to `Clc1ccc(CNc2nccc(-c3cnn4ncccc34)n2)cc1`, the inhibition in [1] was 1.93%; in assay [2], 0.01%; in assay [3] it was 1.6%; in [4] it was 0.58%; in [5], -1.59%; in [6], 0.2%. For the same molecule, the inhibition in [7] is 1.7%; in [8], -0.71%; in assay [9], -0.67%; in assay [10], 4.74%.

(Values after ChEMBL document CHEMBL1961873, “Compounds: GSK PKIS; Assays: Nanosyn kinase panel” (2012).)
